{"source": "the supplement of paper PMC10646978", "settings_in_all_cases": "modulator concentration 10 µM", "key": {"[1]": {"tested_on": "RAW-Dual (murine macrophage reporter line)", "test": "NF-kB reporter (SEAP) activity fold change vs agonist alone; higher = enhanced NF-kB activity", "outline": "(§1)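 In 384-well plates holding 50 000 RAW-Dual murine macrophage reporter cells per well, compound at 10 μM final was pre-incubated for 1 hour at 37 °C, after which a PRR agonist was added overnight. Supernatant SEAP read with QUANTI-Blue at 620 nm absorbance reported NF-κB, and Lucia luciferase read with QUANTI-Luc luminescence reported IRF. Fold change values come from dividing each reporter signal by the mean of agonist-only control wells on the same plate, averaged over replicate plates with propagated errors.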"}, "[2]": {"tested_on": "RAW-Dual (murine macrophage reporter line)", "test": "IRF reporter (Lucia luciferase) activity fold change vs agonist alone; higher = enhanced IRF activity", "outline": "as §1"}, "[3]": {"tested_on": "RAW-Dual (murine macrophage reporter line)", "test": "viability score (confluency relative to resting cells, overnight) (fraction); higher = more viable, active = viable (0.7 or more)", "outline": "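In 384-well plates, RAW-Dual macrophages received compound at a final 10 μM overnight. Two confluency masks were then made with IncuCyte software from IncuCyte images of all imaged wells. The viability score is defined as confluency relative to resting cells. Passing the cutoff required both masks to lie above 70% of resting cells.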"}, "[4]": {"settings": "agonist: CpG ODN 1826 0.5 ug/mL"}}, "note": "± gives the standard deviation."}
{"smiles": "COc1ccc(CC(=O)N2CCCc3ccccc32)cc1OC", "values": [{"measurement": "NF-kB reporter", "setting": "[1]; [4]", "value": "0.909 ± 0.078"}, {"measurement": "NF-kB reporter", "setting": "[1]; agonist: LPS 0.1 ug/mL", "value": "0.778 ± 0.054"}, {"measurement": "NF-kB reporter", "setting": "[1]; agonist: MPLA […]", "value": "1.01 ± 0.09"}, {"measurement": "IRF reporter", "setting": "[2]; agonist: 3'3'-cGAMP 10 ug/mL", "value": "0.973 ± 0.046"}, {"measurement": "IRF reporter", "setting": "[2]; agonist: LPS 0.1 ug/mL", "value": "1.41 ± 0.1"}, {"measurement": "IRF reporter", "setting": "[2]; agonist: MPLA […]", "value": "1.6 ± 0.17"}, {"measurement": "viability score", "setting": "[3]", "value": "1.02 (active)"}]}
{"smiles": "O=C1CN(/N=C/c2ccc([N+](=O)[O-])o2)C(=O)N1", "values": [{"measurement": "NF-kB reporter", "setting": "[1]; [4]", "value": "1.13 ± 0.27"}, {"measurement": "NF-kB reporter", "setting": "[1]; agonist: LPS 0.1 ug/mL", "value": "1.14 ± 0.087"}, {"measurement": "NF-kB reporter", "setting": "[1]; agonist: MPLA […]", "value": "0.87 ± 0.068"}, {"measurement": "IRF reporter", "setting": "[2]; agonist: 3'3'-cGAMP 10 ug/mL", "value": "0.821 ± 0.029"}, {"measurement": "IRF reporter", "setting": "[2]; agonist: LPS 0.1 ug/mL", "value": "1.21 ± 0.16"}, {"measurement": "IRF reporter", "setting": "[2]; agonist: MPLA […]", "value": "1.14 ± 0.17"}, {"measurement": "viability score", "setting": "[3]", "value": "0.994 (active)"}]}
{"smiles": "Cc1cccc(Nc2ccccc2C(=O)O)c1C", "values": [{"measurement": "NF-kB reporter", "setting": "[1]; [4]", "value": "0.847 ± 0.063"}, {"measurement": "NF-kB reporter", "setting": "[1]; agonist: LPS 0.1 ug/mL", "value": "0.923 ± 0.13"}, {"measurement": "NF-kB reporter", "setting": "[1]; agonist: MPLA […]", "value": "0.962 ± 0.035"}, {"measurement": "IRF reporter", "setting": "[2]; agonist: 3'3'-cGAMP 10 ug/mL", "value": "1.03 ± 0.075"}, {"measurement": "IRF reporter", "setting": "[2]; agonist: LPS 0.1 ug/mL", "value": "1.03 ± 0.092"}, {"measurement": "IRF reporter", "setting": "[2]; agonist: MPLA […]", "value": "0.98 ± 0.089"}, {"measurement": "viability score", "setting": "[3]", "value": "0.999 (active)"}]}
{"smiles": "COC(=O)C1C(=O)C(=CNc2ccccc2C)C(=O)CC1(C)C", "note": "(stereo unspecified)", "values": [{"measurement": "NF-kB reporter", "setting": "[1]; [4]", "value": "1.07 ± 0.092"}, {"measurement": "NF-kB reporter", "setting": "[1]; agonist: LPS 0.1 ug/mL", "value": "1.02 ± 0.075"}, {"measurement": "NF-kB reporter", "setting": "[1]; agonist: MPLA […]", "value": "1.03 ± 0.1"}, {"measurement": "IRF reporter", "setting": "[2]; agonist: 3'3'-cGAMP 10 ug/mL", "value": "0.993 ± 0.049"}, {"measurement": "IRF reporter", "setting": "[2]; agonist: LPS 0.1 ug/mL", "value": "1.12 ± 0.34"}, {"measurement": "IRF reporter", "setting": "[2]; agonist: MPLA […]", "value": "1.08 ± 0.2"}, {"measurement": "viability score", "setting": "[3]", "value": "1.03 (active)"}]}
{"smiles": "CCCCc1c(C)nc(NN=C(C)c2cccc([N+](=O)[O-])c2)nc1O", "values": [{"measurement": "NF-kB reporter", "setting": "[1]; [4]", "value": "0.954 ± 0.081"}, {"measurement": "NF-kB reporter", "setting": "[1]; agonist: LPS 0.1 ug/mL", "value": "0.941 ± 0.092"}, {"measurement": "NF-kB reporter", "setting": "[1]; agonist: MPLA […]", "value": "1.11 ± 0.1"}, {"measurement": "IRF reporter", "setting": "[2]; agonist: 3'3'-cGAMP 10 ug/mL", "value": "0.912 ± 0.032"}, {"measurement": "IRF reporter", "setting": "[2]; agonist: LPS 0.1 ug/mL", "value": "1.12 ± 0.15"}, {"measurement": "IRF reporter", "setting": "[2]; agonist: MPLA […]", "value": "1.18 ± 0.19"}, {"measurement": "viability score", "setting": "[3]", "value": "1.01 (active)"}]}
{"smiles": "O=C(c1ccc(F)cc1)C1CCN(CCn2c(=O)[nH]c3ccccc3c2=O)CC1", "values": [{"measurement": "NF-kB reporter", "setting": "[1]; [4]", "value": "0.477 ± 0.028"}, {"measurement": "NF-kB reporter", "setting": "[1]; agonist: LPS 0.1 ug/mL", "value": "0.956 ± 0.1"}, {"measurement": "NF-kB reporter", "setting": "[1]; agonist: MPLA […]", "value": "1.34 ± 0.072"}, {"measurement": "IRF reporter", "setting": "[2]; agonist: 3'3'-cGAMP 10 ug/mL", "value": "1.47 ± 0.068"}, {"measurement": "IRF reporter", "setting": "[2]; agonist: LPS 0.1 ug/mL", "value": "1.21 ± 0.19"}, {"measurement": "IRF reporter", "setting": "[2]; agonist: MPLA […]", "value": "1.45 ± 0.34"}, {"measurement": "viability score", "setting": "[3]", "value": "0.314 (inactive)"}]}
{"smiles": "COc1ccc2ccccc2c1-c1nnc2ccc(C(F)(F)F)cn12", "values": [{"measurement": "NF-kB reporter", "setting": "[1]; [4]", "value": "0.87 ± 0.1"}, {"measurement": "NF-kB reporter", "setting": "[1]; agonist: LPS 0.1 ug/mL", "value": "0.997 ± 0.056"}, {"measurement": "NF-kB reporter", "setting": "[1]; agonist: MPLA […]", "value": "0.854 ± 0.089"}, {"measurement": "IRF reporter", "setting": "[2]; agonist: 3'3'-cGAMP 10 ug/mL", "value": "0.992 ± 0.036"}, {"measurement": "IRF reporter", "setting": "[2]; agonist: LPS 0.1 ug/mL", "value": "1.37 ± 0.18"}, {"measurement": "IRF reporter", "setting": "[2]; agonist: MPLA […]", "value": "1.07 ± 0.2"}, {"measurement": "viability score", "setting": "[3]", "value": "1.01 (active)"}]}
{"smiles": "CCOC(=O)C1=C(C)NC(=O)N(C(C)=O)C1c1ccc(Br)cc1", "note": "(stereo unspecified)", "values": [{"measurement": "NF-kB reporter", "setting": "[1]; [4]", "value": "0.554 ± 0.032"}, {"measurement": "NF-kB reporter", "setting": "[1]; agonist: LPS 0.1 ug/mL", "value": "0.898 ± 0.1"}, {"measurement": "NF-kB reporter", "setting": "[1]; agonist: MPLA […]", "value": "0.868 ± 0.052"}, {"measurement": "IRF reporter", "setting": "[2]; agonist: 3'3'-cGAMP 10 ug/mL", "value": "1.28 ± 0.044"}, {"measurement": "IRF reporter", "setting": "[2]; agonist: LPS 0.1 ug/mL", "value": "1.66 ± 0.14"}, {"measurement": "IRF reporter", "setting": "[2]; agonist: MPLA […]", "value": "1.34 ± 0.2"}, {"measurement": "viability score", "setting": "[3]", "value": "0.621 (inactive)"}]}
{"smiles": "CCn1nnc2c(NCCc3c[nH]c4ccccc34)ncnc21", "values": [{"measurement": "NF-kB reporter", "setting": "[1]; [4]", "value": "0.961 ± 0.042"}, {"measurement": "NF-kB reporter", "setting": "[1]; agonist: LPS 0.1 ug/mL", "value": "1.09 ± 0.1"}, {"measurement": "NF-kB reporter", "setting": "[1]; agonist: MPLA […]", "value": "1.09 ± 0.058"}, {"measurement": "IRF reporter", "setting": "[2]; agonist: 3'3'-cGAMP 10 ug/mL", "value": "0.768 ± 0.043"}, {"measurement": "IRF reporter", "setting": "[2]; agonist: LPS 0.1 ug/mL", "value": "1.05 ± 0.15"}, {"measurement": "IRF reporter", "setting": "[2]; agonist: MPLA […]", "value": "1.11 ± 0.32"}, {"measurement": "viability score", "setting": "[3]", "value": "0.958 (active)"}]}
{"smiles": "O=C(c1ccc(C(F)(F)F)nc1)N1CC(n2cc(C3CC3)nn2)C1", "values": [{"measurement": "NF-kB reporter", "setting": "[1]; [4]", "value": "0.889 ± 0.073"}, {"measurement": "NF-kB reporter", "setting": "[1]; agonist: LPS 0.1 ug/mL", "value": "0.931 ± 0.095"}, {"measurement": "NF-kB reporter", "setting": "[1]; agonist: MPLA […]", "value": "1.13 ± 0.082"}, {"measurement": "IRF reporter", "setting": "[2]; agonist: 3'3'-cGAMP 10 ug/mL", "value": "1.01 ± 0.071"}, {"measurement": "IRF reporter", "setting": "[2]; agonist: LPS 0.1 ug/mL", "value": "1.06 ± 0.15"}, {"measurement": "IRF reporter", "setting": "[2]; agonist: MPLA […]", "value": "1.08 ± 0.29"}, {"measurement": "viability score", "setting": "[3]", "value": "0.942 (active)"}]}
{"smiles": "CC(C)(C)n1cnc2cc(N=Cc3ccc(Cl)cc3)ccc21", "values": [{"measurement": "NF-kB reporter", "setting": "[1]; [4]", "value": "1.21 ± 0.14"}, {"measurement": "NF-kB reporter", "setting": "[1]; agonist: LPS 0.1 ug/mL", "value": "1.01 ± 0.12"}, {"measurement": "NF-kB reporter", "setting": "[1]; agonist: MPLA […]", "value": "1.4 ± 0.055"}, {"measurement": "IRF reporter", "setting": "[2]; agonist: 3'3'-cGAMP 10 ug/mL", "value": "0.888 ± 0.059"}, {"measurement": "IRF reporter", "setting": "[2]; agonist: LPS 0.1 ug/mL", "value": "0.805 ± 0.048"}, {"measurement": "IRF reporter", "setting": "[2]; agonist: MPLA […]", "value": "0.996 ± 0.1"}, {"measurement": "viability score", "setting": "[3]", "value": "1 (active)"}]}
{"smiles": "CCCCCCOc1ccc(N2C(=O)CC(SC(=Nc3ccccc3)Nc3ccccc3)C2=O)cc1", "note": "(stereo unspecified)", "values": [{"measurement": "NF-kB reporter", "setting": "[1]; [4]", "value": "0.968 ± 0.08"}, {"measurement": "NF-kB reporter", "setting": "[1]; agonist: LPS 0.1 ug/mL", "value": "1.07 ± 0.073"}, {"measurement": "NF-kB reporter", "setting": "[1]; agonist: MPLA […]", "value": "0.856 ± 0.05"}, {"measurement": "IRF reporter", "setting": "[2]; agonist: 3'3'-cGAMP 10 ug/mL", "value": "0.937 ± 0.036"}, {"measurement": "IRF reporter", "setting": "[2]; agonist: LPS 0.1 ug/mL", "value": "1.45 ± 0.092"}, {"measurement": "IRF reporter", "setting": "[2]; agonist: MPLA […]", "value": "1.23 ± 0.25"}, {"measurement": "viability score", "setting": "[3]", "value": "0.996 (active)"}]}
{"smiles": "CCOC(C#CCN(CC)CC)(c1ccccc1)c1ccccc1.Cl", "values": [{"measurement": "NF-kB reporter", "setting": "[1]; [4]", "value": "0.215 ± 0.018"}, {"measurement": "NF-kB reporter", "setting": "[1]; agonist: LPS 0.1 ug/mL", "value": "0.353 ± 0.049"}, {"measurement": "NF-kB reporter", "setting": "[1]; agonist: MPLA […]", "value": "0.424 ± 0.031"}, {"measurement": "IRF reporter", "setting": "[2]; agonist: 3'3'-cGAMP 10 ug/mL", "value": "0.773 ± 0.051"}, {"measurement": "IRF reporter", "setting": "[2]; agonist: LPS 0.1 ug/mL", "value": "0.813 ± 0.054"}, {"measurement": "IRF reporter", "setting": "[2]; agonist: MPLA […]", "value": "1.62 ± 0.4"}, {"measurement": "viability score", "setting": "[3]", "value": "0.0625 (inactive)"}]}
